# Data reported in PubChem BioAssay (NCATS).
# Results filed as inconclusive are left out. The source made the active and inactive calls. Unless noted, the call rests on the fitted dose curve.
# What was measured:
# [1] = biological target: Estrogen receptor (Homo sapiens) (UniProt P03372); experiment: qHTS assay for small molecule antagonists of estrogen receptor alpha signaling (AID 588513; active means well fitted curve in the direction sought with a large enough effect in the signal ratio, with a control signal flat, not every such curve was filed as active; the % refers to the signal ratio; further: on the % scale 0 is the no-effect control and ±100 the full control effect)
# Procedure, shortened: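 Cells were plated at 5000/well and incubated 4 h at 37 C. Compounds were added as 1:2 dilution series, duplicates. 17-beta-estradiol (0.5nM final) was added for 18 h before CCF4 detection.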
# [2] = biological target: Estrogen receptor (Homo sapiens) (UniProt P03372); experiment: qHTS assay for small molecule agonists of estrogen receptor alpha signaling (AID 588514);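 further: 0% = vehicle only and 100% = reference agonist; nearly all actives have a fitted effect of over 70% in size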
# Procedure, shortened: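 Reporter-gene assay. […] controls beta-lactamase in HEK 293 GripTite cells; after 18 hrs with compound, CCF4 substrate is added for 2 hrs and fluorescence is read.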
# [3] = qHTS assay for small molecule antagonists of peroxisome proliferator-activated receptor delta signaling (AID 588535); conditions: HEK293T PPARd-UAS-bla, beta-lactamase FRET ratio, 18 h; 460 nm channel;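 further: cells co-treated with a PPAR-delta agonist as stimulator during compound exposure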
# Procedure, shortened: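 Cells were seeded at 4000 per well in assay medium containing 2% charcoal/dextran FBS and held 5 hrs at 37 C. Compounds were then added for 18 hrs. CCF4 substrate was applied for 2 hrs at room temperature before fluorescence reading.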
# [4] = biological target: Vitamin D3 receptor (Homo sapiens) (UniProt P11473); experiment: qHTS assay for small molecule antagonists of vitamin D receptor signaling (AID 588541);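 further: receptor activated by calcitriol during compound treatment; series mostly up to about 77 µM; on the % scale 0 is the no-effect control and ±100 the full control effect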
# Procedure, shortened: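 VDR-UAS-bla HEK293T cells in 2% charcoal-stripped FBS were stimulated with 1-alpha,25-dihydroxyvitamin D3 (3 nM final) plus compound for 16 h at 37 C. The beta-lactamase CCF4 readout was normalized to 50 nM agonist and DMSO, and Hill fits gave IC50.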
# [5] = biological target: Vitamin D3 receptor (Homo sapiens) (UniProt P11473); experiment: qHTS assay for small molecule agonists of vitamin D receptor signaling (AID 588543);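 further: 0% = DMSO basal and 100% = reference agonist control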
# Procedure, shortened: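 qHTS in agonist mode: compound titrations stimulate a VDR-driven β-lactamase reporter in HEK293T cells over 16 h at 37 °C. Response normalized to 50 nM 1α,25-dihydroxyvitamin D3 = 100%, DMSO = 0%; Hill fitting gives EC50 and maximal response.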
# [6] = qHTS assay for small molecule agonists of retinoid X receptor alpha signaling (AID 588544); conditions: HEK293T RXRa-UAS-bla, beta-lactamase reporter, 18 h; 530 nm emission;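 on activation: 0% = DMSO basal wells and 100% = reference agonist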
# [7] = biological target: Retinoic acid receptor RXR-alpha (Homo sapiens) (UniProt P19793); experiment: as above
# [8] = qHTS assay for small molecule antagonists of retinoid X receptor alpha signaling (AID 588546; active means well fitted inhibition curve with a large enough effect in the signal ratio, with a control signal flat, not every such curve was filed as active; the % refers to the signal ratio;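 further: cells stimulated with 9-cis-retinoic acid as agonist; on the % scale 0 is the no-effect control and ±100 the full control effect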); conditions: HEK293T RXRa-UAS-bla, beta-lactamase ratio, antagonist mode; measured here: W530 green channel, cytotoxicity proxy
# Procedure, shortened: (§1)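 Beta-lactamase reporter inhibition, read as CCF4 fluorescence ratio (ex 405, em 460/530 nm) after 2 h at RT. HEK293T UAS-bla cells, 2500/well, were stimulated with 9-cis-RA at 500 or 100 nM final alongside test compound for 18 h at 37 C.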
# [9] = biological target: Retinoic acid receptor RXR-alpha (Homo sapiens) (UniProt P19793); experiment: as above; conditions: HEK293T RXRa-UAS-bla, beta-lactamase ratio, antagonist mode
# Procedure, shortened: as §1
# [10] = biological target: Thyroid hormone receptor beta (Homo sapiens) (UniProt P10828); experiment: qHTS assay for small molecule antagonists of thyroid hormone receptor beta signaling (AID 588547; active means well fitted inhibition curve with a large enough effect in the signal ratio, with a control signal flat, not every such curve was filed as active; the % refers to the signal ratio;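 further: cells stimulated with 0.4 nM T3 agonist during compound exposure; series mostly up to about 77 µM; on the % scale 0 is the no-effect control and ±100 the full control effect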); conditions: TR-UAS-bla HEK293, beta-lactamase ratio, antagonist mode, 18 h
# Procedure, shortened: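 TR-UAS-bla GripTite HEK293 cells in 2% charcoal/dextran FBS medium; compounds 0.59 nM to 92 uM with T3 at 0.4nM final, 18 h at 37 C. Beta-lactamase read by CCF4 fluorescence (460/530 nm); Hill fits gave IC50 and efficacy.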
# [11] = qHTS assay for small molecule activators of the p53 signaling pathway (AID 651743; active means well fitted activation curve with a large enough effect in the signal ratio, not every such curve was filed as active; the % refers to the signal ratio; further: series mostly up to about 92 µM; % of control where 0% means no effect); conditions: HCT-116 p53RE-bla, beta-lactamase FRET ratio, 16 h; activation: stronger effect = higher value
# Procedure, shortened: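 HCT-116 p53RE-bla, 4,000 cells/well; 5 h settle; cpd/DMSO 16 h, 37 C; LiveBLAzer B/G 2 h RT; fluorescence intensity.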
# [12] = qHTS assay for environmental chemicals that activate the Aryl hydrocarbon Receptor (AhR) signaling pathway (AID 651777; active means well fitted curve in the direction sought with a large enough effect; an effect the other way counts as inactive or inconclusive; further: % of control where 0% means no effect; nearly all actives have a fitted effect of over 15% in size); conditions: 1A2-DRE human hepatoma cells, luciferase, 24 h; activation: stronger effect = higher value
# Procedure, shortened: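 1A2-DRE human hepatoma reporter line; 1,200 cells/well; cmpd or DMSO 24 h, 37 C/5% CO2; One-Glo 30 min RT; luciferase lum.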
# [13] = biological target: Peroxisome proliferator-activated receptor alpha (Homo sapiens) (UniProt Q07869); experiment: qHTS assay for small molecule agonists of the peroxisome proliferator-activated receptor alpha (PPARalpha) signaling pathway (AID 651778; active means well fitted curve in the direction sought with a large enough effect; an effect the other way counts as inactive or inconclusive; further: % of control where 0% means no effect); conditions: PathHunter PPARalpha complementation, chemiluminescence, 6 h; max response: stronger effect = higher value
# Procedure, shortened: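 Enzyme-fragment complementation assay in which ligand-bound PPARalpha translocates and forms an active enzyme that generates chemiluminescence. Cells were plated overnight, exposed to compound for 6 hr at 37 C, and then given detection reagent for 60 min at room temperature.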
# [14] = qHTS assay for small molecule agonists of the antioxidant response element (ARE) signaling pathway measured by Nrf2-dependant transcriptional activity (AID 720636; active means well fitted curve in the direction sought with a large enough effect in the repeat runs; an effect the other way counts as inactive or inconclusive;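 further: HepG2 cells with an ARE-driven luciferase reporter; % of control where 0% means no effect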)
# Procedure, shortened: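 Cells: ARE-luc HepG2 with Nrf2-responsive luciferase. Medium contained 1% dialyzed FBS. Compound exposure lasted 16 hr at 37 C and 5% CO2, followed by ONE-Glo luciferase detection.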
# [15] = qHTS assay for small molecule agonists of the antioxidant response element (ARE) signaling pathway measured by Nrf2-dependant transcriptional activity - cell viability counter screen (AID 720653; active means well fitted curve in the direction sought with a large enough effect in the repeat runs; an effect the other way counts as inactive or inconclusive; further: on the % scale 0 is the no-effect control and ±100 the full control effect); conditions: ARE-bla HepG2 viability, CellTiter-Glo ATP luminescence, 16 h; max response: stronger effect = lower value
# Procedure, shortened: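 ARE-bla HepG2 cells treated with compounds for 16 h at 37C; this counter screen measures viability as intracellular ATP by CellTiter-Glo luminescence after 30 min at room temperature.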
# [16] = qHTS assay for cell viability of HEK293 cells (AID 743288; active means well fitted curve in the direction sought with a large enough effect; an effect the other way counts as inactive or inconclusive; further: on the % scale 0 is the no-effect control and ±100 the full control effect; nearly all actives have a fitted effect of over 50% in size); conditions: ATP luminescence (CellTiter-Glo), 18 h; max response: stronger effect = lower value
# Procedure, shortened: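 The Tox21 protocol used parental HEK293 cells treated for 18 h at 37 C with compounds delivered by pintool; ATP-coupled luminescence after 30 min at room temperature gave viability.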
# [17] = qHTS assay for cell viability of the p53RE-bla HCT-116 cell line (AID 743292; active means well fitted curve in the direction sought with a large enough effect; an effect the other way counts as inactive or inconclusive; further: on the % scale 0 is the no-effect control and ±100 the full control effect; nearly all actives have a fitted effect of over 55% in size)
# Procedure, shortened: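 HCT-116 p53RE-bla cells seeded 4,000/well; 5 h at 37 C; compound (DMSO) added; 16 h at 37 C; CellTiter-Glo added, 30 min RT; luminescence read.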
# [18] = biological target: Nuclear receptor subfamily 1 group I member 2 (Rattus norvegicus) (UniProt Q9R1A7); experiment: qHTS assay for small molecule activators of the rat pregnane X receptor (rPXR) signaling pathway (AID 651751; call rule not given here; further: 0% is about no effect); conditions: rPXR reporter cells, luciferase (One-Glo), 24 h
# [19] = qHTS assay for small molecule activators of the human pregnane X receptor (PXR) signaling pathway (AID 720659; call rule not given here; further: 0% is about no effect)
# [20] = biological target: Thyroid hormone receptor beta (Homo sapiens) (UniProt P10828); experiment: qHTS assay for small molecule agonists of thyroid hormone receptor beta signaling (AID 588545)
# Procedure, shortened: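 Agonist-mode beta-lactamase reporter assay, HEK 293 cells, 2% charcoal/dextran FBS; cells plated 4 hrs, compound 18 hrs at 37 C, CCF4 2 hrs RT. Normalized to 10 nM T3 (100%) and DMSO (0%); Hill fit gives EC50, efficacy.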
# Retinoic acid receptor RXR-alpha (Homo sapiens), sequence (P19793 whole entry, looked up): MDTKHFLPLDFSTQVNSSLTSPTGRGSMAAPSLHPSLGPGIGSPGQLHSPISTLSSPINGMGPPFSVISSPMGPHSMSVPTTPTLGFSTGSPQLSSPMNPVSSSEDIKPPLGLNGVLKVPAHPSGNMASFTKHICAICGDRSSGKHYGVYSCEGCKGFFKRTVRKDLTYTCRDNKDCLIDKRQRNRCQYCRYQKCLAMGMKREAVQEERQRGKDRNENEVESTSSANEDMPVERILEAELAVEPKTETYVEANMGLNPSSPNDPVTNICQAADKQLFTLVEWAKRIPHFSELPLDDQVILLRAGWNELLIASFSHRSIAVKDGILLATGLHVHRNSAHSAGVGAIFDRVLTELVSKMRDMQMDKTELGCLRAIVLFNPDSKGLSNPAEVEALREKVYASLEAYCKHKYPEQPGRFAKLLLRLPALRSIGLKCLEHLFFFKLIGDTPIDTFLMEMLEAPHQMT
# Nuclear receptor subfamily 1 group I member 2 (Rattus norvegicus), sequence (Q9R1A7 whole entry, looked up): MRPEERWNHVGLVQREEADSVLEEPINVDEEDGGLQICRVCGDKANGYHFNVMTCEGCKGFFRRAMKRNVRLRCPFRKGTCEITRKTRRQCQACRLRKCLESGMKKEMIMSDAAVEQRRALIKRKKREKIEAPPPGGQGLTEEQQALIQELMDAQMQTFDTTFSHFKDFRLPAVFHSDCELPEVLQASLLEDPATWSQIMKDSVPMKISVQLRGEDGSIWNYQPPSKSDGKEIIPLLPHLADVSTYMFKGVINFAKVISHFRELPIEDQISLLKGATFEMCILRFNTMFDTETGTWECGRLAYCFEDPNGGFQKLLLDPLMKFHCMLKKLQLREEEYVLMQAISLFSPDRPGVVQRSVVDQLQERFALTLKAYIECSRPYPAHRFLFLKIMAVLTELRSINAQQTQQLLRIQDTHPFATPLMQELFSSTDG
# Estrogen receptor (Homo sapiens), sequence (P03372 whole entry, looked up): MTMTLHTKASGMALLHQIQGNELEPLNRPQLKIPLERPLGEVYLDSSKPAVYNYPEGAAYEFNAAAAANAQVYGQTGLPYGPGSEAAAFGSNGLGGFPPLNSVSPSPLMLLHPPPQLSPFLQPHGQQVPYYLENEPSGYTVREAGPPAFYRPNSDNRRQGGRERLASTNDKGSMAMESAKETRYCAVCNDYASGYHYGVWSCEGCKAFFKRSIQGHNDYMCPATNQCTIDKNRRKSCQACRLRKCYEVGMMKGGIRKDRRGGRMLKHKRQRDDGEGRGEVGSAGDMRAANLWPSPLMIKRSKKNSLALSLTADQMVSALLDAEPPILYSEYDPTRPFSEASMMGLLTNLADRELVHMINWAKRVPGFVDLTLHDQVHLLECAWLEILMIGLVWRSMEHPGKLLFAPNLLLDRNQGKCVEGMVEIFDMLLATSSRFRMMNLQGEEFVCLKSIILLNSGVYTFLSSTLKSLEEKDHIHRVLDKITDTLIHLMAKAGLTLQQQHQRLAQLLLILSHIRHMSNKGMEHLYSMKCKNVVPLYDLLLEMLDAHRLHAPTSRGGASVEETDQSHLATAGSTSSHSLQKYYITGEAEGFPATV
# Vitamin D3 receptor (Homo sapiens), sequence (P11473 whole entry, looked up): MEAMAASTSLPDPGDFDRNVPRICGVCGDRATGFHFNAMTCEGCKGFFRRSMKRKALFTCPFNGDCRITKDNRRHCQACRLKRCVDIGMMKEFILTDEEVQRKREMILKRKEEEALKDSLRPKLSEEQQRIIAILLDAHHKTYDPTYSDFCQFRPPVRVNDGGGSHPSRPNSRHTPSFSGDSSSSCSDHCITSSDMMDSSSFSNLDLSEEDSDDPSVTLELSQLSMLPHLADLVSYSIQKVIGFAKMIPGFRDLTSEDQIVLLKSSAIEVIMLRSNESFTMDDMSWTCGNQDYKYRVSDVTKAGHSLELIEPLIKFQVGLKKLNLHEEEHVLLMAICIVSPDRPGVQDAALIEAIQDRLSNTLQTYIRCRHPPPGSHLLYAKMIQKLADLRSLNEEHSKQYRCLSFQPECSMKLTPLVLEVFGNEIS
# Peroxisome proliferator-activated receptor alpha (Homo sapiens), sequence (Q07869 whole entry, looked up, the tested form may be a part): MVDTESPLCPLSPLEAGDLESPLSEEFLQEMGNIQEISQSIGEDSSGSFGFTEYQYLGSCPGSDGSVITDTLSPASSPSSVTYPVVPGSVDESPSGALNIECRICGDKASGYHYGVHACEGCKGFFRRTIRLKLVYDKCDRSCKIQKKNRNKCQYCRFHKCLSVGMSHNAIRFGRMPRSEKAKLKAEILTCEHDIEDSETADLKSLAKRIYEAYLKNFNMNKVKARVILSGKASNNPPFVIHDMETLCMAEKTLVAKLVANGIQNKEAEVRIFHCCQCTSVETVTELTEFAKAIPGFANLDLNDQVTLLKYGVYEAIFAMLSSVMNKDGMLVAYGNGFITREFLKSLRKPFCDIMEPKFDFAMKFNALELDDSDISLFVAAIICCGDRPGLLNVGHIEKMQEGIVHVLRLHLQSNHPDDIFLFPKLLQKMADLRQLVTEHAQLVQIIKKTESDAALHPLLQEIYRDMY
# Thyroid hormone receptor beta (Homo sapiens), sequence (P10828 whole entry, looked up): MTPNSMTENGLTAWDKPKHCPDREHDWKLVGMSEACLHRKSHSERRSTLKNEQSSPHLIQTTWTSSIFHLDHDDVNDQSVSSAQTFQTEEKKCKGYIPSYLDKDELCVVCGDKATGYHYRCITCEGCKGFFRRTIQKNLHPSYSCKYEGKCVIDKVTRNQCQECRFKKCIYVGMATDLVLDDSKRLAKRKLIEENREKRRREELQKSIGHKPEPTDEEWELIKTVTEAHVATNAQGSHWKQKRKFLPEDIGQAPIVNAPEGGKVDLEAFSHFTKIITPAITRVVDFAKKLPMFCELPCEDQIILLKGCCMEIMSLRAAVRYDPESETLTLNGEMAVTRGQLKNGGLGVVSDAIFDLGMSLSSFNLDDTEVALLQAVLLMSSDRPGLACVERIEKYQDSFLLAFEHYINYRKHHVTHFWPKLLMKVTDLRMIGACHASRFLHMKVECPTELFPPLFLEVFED
SMILES,Potency [1],Potency [2],max response [3] [%],Potency [4],outcome [5],max response [6] [%],Potency [7],max response [8] [%],max response [9],activity change % (negative = inhibition) [10],activation [11],activation [12],max response [13],Potency [14],max response [15],max response [16],Potency [17],max response [18],outcome [19],Potency [20]
CCC(C)(C)C1CCC(O)CC1 (stereo not drawn),inactive,inactive,-12.1,inactive,inactive,-12.5,inactive,9.01,-29.4% (inactive),-5.82% (inactive),1.97% (inactive),-0.126% (inactive),-0.406% (inactive),inactive,-8.65% (inactive),-3.71% (inactive),inactive,-1.01% (inactive),inactive,
CC1(C)C(C=C(Cl)Cl)[C@H]1C(=O)OCc1cccc(Oc2ccccc2)c1 (stereo partly drawn),inactive,,35.5,inactive,,,,-16.1,-0.468% (inactive),5.41% (inactive),-1.46% (inactive),,-1.89% (inactive),inactive,-12.3% (inactive),-12.9% (inactive),inactive,,,
CCOC(=O)CC(O)(CC(=O)OCC)C(=O)OCC,inactive,inactive,,inactive,inactive,-10.3,inactive,-3.18,-3.42% (inactive),13% (inactive),-0.036% (inactive),0.341% (inactive),,inactive,-8.63% (inactive),,inactive,-0.162% (inactive),inactive,inactive
O=C(O)C(c1ccc(Cl)cc1)c1ccc(Cl)cc1,inactive,inactive,-10.8,inactive,inactive,,,-10.2,12.2% (inactive),-8.17% (inactive),,-0.789% (inactive),3.51% (inactive),inactive,-12.1% (inactive),,inactive,-4.74% (inactive),inactive,inactive
C[Si]1(C)N[Si](C)(C)N[Si](C)(C)N1,inactive,inactive,,,,-6.42,inactive,-13.1,-7.51% (inactive),17.9% (inactive),,,-0.733% (inactive),inactive,-8.08% (inactive),,inactive,1.59% (inactive),inactive,inactive
